Vaccinia Venus: qHTS for Stage-Specific Inhibitors of Vaccinia Orthopoxvirus: Venus Reporter Primary qHTS; Potency, µM (top dose mostly 36.5 µM), for the others: at the top dose activity change, negative = inhibition, most hits filed as inhibitors; AID 720580, 2013; Vaccinia virus Venus reporter expression, fluorescence; 330,000 compounds, 0.46% hits; calls by dose curve; tested in A549 cells; also: % is scaled to controls: 0 for no effect and ±100 for the full control effect; nearly all actives have a fitted effect of over 30% in size
AMA1-RON2 inh: qHTS for Inhibitors of AMA1-RON; Towards Development of Antimalarial Drug Lead: Primary Screen | AlphaScreen AMA1-biotinylated RON2 peptide binding | Potency, µM (highest dose often 58.2 µM), for inactives: at the highest dose activity change, negative = inhibition, most hits filed as inhibitors | 360,000 compounds, 0.2% hits | AID 720542, 2013;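 also: 0% = vehicle wells and -100% = peptide control; nearly all actives have a fitted effect of over 45% in size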
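AMA1 (3D7) with his tag at 25 nM final met compounds first, then biotinylated RON2 peptide at 25 nM; detection used donor plus acceptor beads, 10 µg/mL apiece, read by AlphaScreen after 30 min at room temperature.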
SARS PLpro yeast: qHTS of Yeast-based Assay for SARS-CoV PLP; 330,000 compounds, 0.19% hits; Potency, µM (highest dose often 32.9 µM), for the others: at the highest dose activity, positive = growth rescue, actives largely listed as activators; S. cerevisiae expressing SARS-CoV PLpro, growth rescue; AID 485353, 2010; calls by dose curve; also: 0% is about no effect; nearly all actives have a fitted effect of over 55% in size
AmpC inh no detg: qHTS Inhibitors of AmpC Beta-Lactamase (assay without detergent) | P00811 | AmpC nitrocefin hydrolysis, absorbance 480 nm, 0.0001% Triton | Potency, µM (doses to about 57.1 µM), without a hit: top-dose activity change, negative = inhibition, actives largely listed as inhibitors | 330,000 compounds, 0.52% hits | AID 485341, 2010;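 also: plate controls were no compound for no effect and no enzyme for full effect; nearly all actives have a fitted effect of over 20% in size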
Target sequence (P00811 whole entry, looked up): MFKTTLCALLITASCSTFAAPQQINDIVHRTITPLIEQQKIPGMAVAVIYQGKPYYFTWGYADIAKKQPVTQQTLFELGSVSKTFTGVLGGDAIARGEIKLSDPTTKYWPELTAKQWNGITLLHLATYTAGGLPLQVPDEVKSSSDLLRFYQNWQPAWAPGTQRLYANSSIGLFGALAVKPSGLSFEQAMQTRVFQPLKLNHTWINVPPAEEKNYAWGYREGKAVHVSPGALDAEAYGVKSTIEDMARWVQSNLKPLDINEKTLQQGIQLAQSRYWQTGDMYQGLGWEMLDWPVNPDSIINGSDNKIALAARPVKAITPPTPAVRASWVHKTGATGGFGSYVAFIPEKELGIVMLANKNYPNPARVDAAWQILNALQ
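20 mM phosphate pH 7.0 + 0.01% (detergent screen) or 0.0001% Triton X-100; 5.3 nM AmpC reagent; cpd preinc 15 min RT; nitrocefin (800 uM stock) to start; A480 q20 s × 4 min; Activity was normalised to no-enzyme and no-compound control wells.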
AmpC detergent: qHTS Inhibitors of AmpC Beta-Lactamase (assay with detergent); P00811; AmpC hydrolysis of nitrocefin, absorbance 480 nm, 0.01% Triton; Potency, µM (doses to about 114 µM), for the others: top-dose activity change, negative = inhibition, most hits filed as inhibitors; 370,000 compounds, 0.041% hits; AID 485294, 2010;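 also: 0% = no-compound wells and -100% = no-enzyme wells; nearly all actives have a fitted effect of over 25% in size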
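AmpC (5.3 nM in the dispensed reagent) in 20 mM phosphate pH 7.0 with 0.01% (detergent screen) or 0.0001% Triton X-100 was preincubated with compounds for 15 min at room temperature. Nitrocefin was then added from an 800 uM solution, and hydrolysis was followed at 480 nm.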
Vaccinia mCherry: qHTS for Stage-Specific Inhibitors of Vaccinia Orthopoxvirus: mCherry Reporter Primary qHTS; Vaccinia virus mCherry reporter infection, fluorescence; Potency, µM (titrated, usually from 36.5 µM), inactives show at the highest dose activity change, negative = inhibition, usual class: inhibitors; 310,000 compounds, 0.63% hits; calls by dose curve; tested in A549 cells; also: % is scaled to controls: 0 for no effect and ±100 for the full control effect; nearly all actives have a fitted effect of over 35% in size
An asterisk follows results filed as active; i = inactive; u = inconclusive; x = no result shown; ! = a repeat was not active; [ ] = another dose, or the depositor's remark. Only some compounds are listed: those with a hit (about 1.4% of all), similar ones and a draw of the others. Unless noted, calls follow the shape of the dose curve; as a rule, active = well fitted curve in the direction sought with a large enough effect; inconclusive = small, poorly fitted or top-dose-only effect, or another doubt; inactive = no such curve, though single readings can be large; an effect the other way counts as inactive or inconclusive. Potency is read from the fitted curve at half-maximal effect.

SMILES	Vaccinia Venus	AMA1-RON2 inh	SARS PLpro yeast	AmpC inh no detg	AmpC detergent	Vaccinia mCherry
Cn1c(/C(C#N)=C/c2ccc(-c3ccc(S(N)(=O)=O)cc3)o2)nc2ccccc21	x	0%	-9%	20µM*	-17%	x
COC(=O)c1sc(NC(=O)c2cc(-c3ccccc3)nc3ccccc23)c(C#N)c1C	u	1%	4%	-45%	56µM*	16µM*
Cn1ccc(C(=O)NCC2CCC3(CCN(Cc4ccc(F)cc4F)CC3)O2)n1 (stereo not drawn)	-11%	x	x	x	x	i
COc1cccc(CNC(=O)c2cnn(-c3ncc4c(n3)-c3ccccc3CCC4)c2C)c1OC	-18%	x	x	x	x	i
O=C(CSc1nc2[nH]ncc2c(=O)n1-c1ccccc1)NCCc1ccccc1	-11%	-13%	5%	-26%	-3%	-15%
COc1ccc(NC(=O)C(=O)NNC(=O)c2cccs2)cc1	-15%	63%	-30%	-7%	-6%	i
CCC(C)Oc1cc(-c2ccnc(Nc3cccc(Cl)c3)n2)ccn1 (stereo not drawn)	u	32%	-4%	3%	-4%	u
O=C1C=CC2(O[C@H](c3ccccc3)[C@@H](c3ccccc3)O2)[C@H](Sc2ccccc2O)C1	u	-12%	x	x	x	10µM*
CC1O[C@@H](OC2CC(O)[C@@]3(CO)C4C(O)C[C@@]5(C)C(C6=CC(=O)OC6)CC[C@]5(O)C4CC[C@]3(O)C2)C(O)C(O)C1O (stereo partly drawn)	0.28µM*	x	x	x	x	0.32µM*
CCCCS(=O)(=O)/C=C\C1C2C=CC(C2)C1S(=O)(=O)CCCC (stereo not drawn)	-8%	0%	-2%	16%	-14%	x
Cc1noc(C)c1S(=O)(=O)N1CCN(Cc2ccc3c(c2)OCO3)CC1	-8%	-6%	6%	7.1µM*	-16%	-4%
CCN(CC(=O)Nc1cc(Cl)ccc1C)C(=O)CCS(=O)(=O)c1ccc(Cl)cc1	u	6%	-4%	77%	3%	11µM*
CC#CC[N+](C)(C)CCCCCCCCCCCC	x	-2%	-61%	89%	-4%	x
Cc1cc2c(s1)c1c(C)nn(Cc3ccccc3F)c(=O)c1n2C	x	x	5µM*	-17%	-8%	x
CCOc1cccc(=NC2CCCCC2)c2c(C)n(C)c(C)c12	u	-13%	0%	4%	-3%	20µM*
CCOc1cc2[nH]c(=S)n(CCCN(CC)CC)c(=O)c2cc1OCC	x	2%	12%	1%	0%	x
c1coc(-c2ccccc2CN2CCOc3ccc(CN4CCOCC4)cc3C2)c1	-5%	x	x	x	x	-8%
CCOC(=O)N1CCN(S(=O)(=O)c2ccc(C(=O)N(CCN(CC)CC)c3nc4c(C)cccc4s3)cc2)CC1	-10%	-1%	-3%	1%	5%	-23%
O=C(N/N=C/c1ccc(Br)s1)c1c[nH]c2ccccc12	-25%	-1%	-25%	25µM*	-7%	-11%
CC(C)C[C@H](N)c1cn([C@@H](CCCCN)C(=O)N2CCNCC2)nn1	0.79µM*	31%	-1%	-27%	8%	0.5µM*
FC(F)(F)c1cc(C(F)(F)F)c2ccc(N3CCN(c4ccc(Cl)cc4)CC3)nc2n1	x	-4%	2%	-15%	1%	x
COc1ccc(C2NC(=O)c3ccccc3N2)cc1OC (stereo not drawn)	-9%	-7%	-7%	-23%	-6%	-14%
Cc1cnc2c(C)cccc2c1/C=C/c1ccc(N(C)C)cc1	-7%	x	x	x	x	-15%
CN1CCC(N(C)c2nc(-c3ccc([N+](=O)[O-])cc3)nc3ccccc23)CC1	10µM*	u	-5%	62%	1%	u
COc1ccccc1-c1nnc(NC(=O)CCS(=O)(=O)c2ccc(F)cc2)o1	4.5µM*	130%	x	x	x	u
SMILES	Vaccinia Venus	AMA1-RON2 inh	SARS PLpro yeast	AmpC inh no detg	AmpC detergent	Vaccinia mCherry
Cc1ccc(NS(=O)(=O)c2cc(Br)cc3c2N(C(=O)C2CC2)CC3)cc1C	u	x	x	x	-5%	u
CC(O)(COc1ccccc1)c1ccc2c(c1)CN(C/C=C/c1ccco1)CCO2 (stereo not drawn)	3%	x	x	x	x	-5%
CC1CCN(c2nc3c(c(=O)n(C)c(=O)n3C)n2Cc2ccccc2)CC1	-20%	-7%	-3%	100%	-1%	20µM*
COc1ccc(C(=O)NCCN2Cc3cc(C)ccc3OC(C)C2)c(OC)n1 (stereo not drawn)	2%	x	x	x	x	-1%
O=C(Nc1ccc(Nc2ccccc2)cc1)c1ccc(Cl)cc1	x	-15%	x	x	x	x
Cc1nnc(SCC(=O)N2CCN(C(=O)c3ccco3)CC2)n1C	x	4%	0%	-8%	4%	x
COc1cc(OC)c(-c2nn3c(-c4n[nH]c5c4CCC5)nnc3s2)cc1OC	u	x	x	x	x	7.1µM*!
N#CCC(=O)Nc1ccc(C(=O)NCCC(c2ccccc2)c2ccccc2)cc1	-12%	5%	-3%	7.9µM*	-3%	-7%
CN(C)CCOc1ccc(-c2c(-c3ccccc3)sc3ccccc23)cc1	13µM*	u	3%	59%	x	u
O=C(COC(=O)c1ccc(O)cc1O)N=c1sccn1Cc1ccccc1Cl	-23%	-2%	-2%	-22%	-14%	u
COc1cccc(/C(O)=C/c2nc3ccc(C(=O)NCCc4cccc(C)c4)cc3[nH]c2=O)c1	-19%	120%	7%	11µM*	u	-22%
COc1cc(O)ccc1CN1CCc2nnc(C(C)NC(=O)c3cc(F)ccc3F)n2CC1 (stereo not drawn)	-10%	x	x	x	x	i
Cn1c(=O)[nH]c(=O)c2c1nc([N+](=O)[O-])n2Cc1ccccc1	10µM*	-8%	-2%	-4%	7%	u
CN(Cc1cnc2nc(N)nc(N)c2n1)c1ccc(C(=O)NC(CCC(=O)O)C(=O)O)c2ccccc12 (stereo not drawn)	u	-3%	x	x	x	3.2µM*
CCN(CC)CCCn1c(=S)[nH]c2ccc(Cl)cc2c1=O	x	3%	3%	0.28µM*	1%	x
COc1ccc(CN2CC[C@H]3C=CC[C@@H](C(=O)N4CCN(c5ccccc5)CC4)[C@H]3C2=O)cc1OC	-3%	x	x	x	x	-10%
O=C(N/N=C/c1ccc(Sc2ccccn2)o1)c1cc2ccccc2cc1O	-18%	55%	-14%	18µM*	1%	-17%
O=C(NCc1ccccn1)c1cnn(-c2ncc3c(n2)-c2ccccc2CC3)c1C1CC1	-9%	x	x	x	x	-14%
Cc1ccc(CNC(=O)COC(=O)c2ccccc2OCC(=O)Nc2ccc(Br)cc2)cc1	-14%	x	x	x	x	i
COc1cccc(C(=O)/C=C/c2ccc(N3CCCCC3)c([N+](=O)[O-])c2)c1	u	5µM*	1%	-28%	-4%	u

Source: PubChem (National Center for Advancing Translational Sciences (NCATS))
